Source: paper PMC12136788
Substitutions are numbered along the chain they refer to. In all, about 24,000 sequences were measured (“enrichment r”: median about 0.99, highest 2% from about 3.7 on). The list comes from a sample in which the highest values are over-represented; it also holds similar and randomly drawn sequences.

T1: UNK ZnF1-3 (human, UniProt Q9C0B0 31-174)
T1 sequence: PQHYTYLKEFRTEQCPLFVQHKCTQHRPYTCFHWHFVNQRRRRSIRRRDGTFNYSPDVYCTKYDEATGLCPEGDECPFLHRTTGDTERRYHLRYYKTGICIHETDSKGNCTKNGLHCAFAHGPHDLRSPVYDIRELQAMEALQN

B1: chr11:86532819:86532820:-_ENSMUSG00000047126_ENSMUST00000103186|perfect_dup|FALSE|FALSE (ssRNA)
RNA: GGGAGUUCUACAGUCCGACGAUCCAUGGCUCUGAGACAUUCUAGGGAGUCUUCUACUGAUAAGGAACCAAAGUAGUUGACUAACCACUCAGGGUUAAGAAGAUGGGUGUGAACCACUGCACGUUUUAUAUCAUAUAAAUCAGUCAACAGAGGAUUGAGCAUCA
B2: chr1:39494564:39494565:+_ENSG00000168653_ENST00000372967|hu_hu|hu_hu_hu_mus_True|18_38 (ssRNA)
RNA: GGGAGUUCUACAGUCCGACGAUCAUGCAUUCGCCUCAUCGUUUUGUACCGAAGCAAGCACUCUUCGAAGUCAUCGAACUCUAUCUUGCACUCCUUUUCUGCCCGAGUCCCACCGAUUCCAUGUGCACACUCUAUCCACUCUUUCAACAGAGGAUUGAGCAUCA
B3: chr14:89338683:89338684:+_ENSG00000165533_ENST00000346301|hu_hu|hu_hu_hu_mus_False|48_58 (ssRNA)
RNA: GGGAGUUCUACAGUCCGACGAUCGUGGUUGUUGUGGACCAGGGCCAGCCUGAAGCAUUGGUGGGCCAAGUUUGUAUCUCCUAUUCCCACAGCUACAUGCCCCAGGUUGUACCAGACAUCAGCUGCCUCUUCUUCAUUUUCAGCCAACAGAGGAUUGAGCAUCA
B4: chr11:6247107:6247108:+_ENSMUSG00000020456_ENSMUST00000003461|mus_mus|motif|central (ssRNA)
RNA: GGGAGUUCUACAGUCCGACGAUCAAACAUAGGUUCGUCCAUCUCAUUGUGGCCAUUUCGUCGAUAACACACCAGAUCAACGGCAACAUCCUUGUGGAAGGUGUUUCUCCACUCAGCUGCCACCUUGCAUACAUACAUGACAGCCAACAGAGGAUUGAGCAUCA
B5: chrX:41029285:41029286:+_ENSG00000124486_ENST00000378308|hu_hu|FALSE|FALSE (ssRNA)
RNA: GGGAGUUCUACAGUCCGACGAUCUGUAUGAGACCAUACCUCCAAGUCAUCAACCUGUCUGCCCUGGUUUGGAAAUCGAACUACAAAAGAGAGGUGUUUACCGCGGAAUGCUCUCGACAUAGGGAGAAUUGUUCUUUCCUCAUGCAACAGAGGAUUGAGCAUCA
B6: chr1:39494447:39494448:+_ENSG00000168653_ENST00000372967|hu_mus|hu_hu_hu_mus_False|18_38 (ssRNA)
RNA: GGGAGUUCUACAGUCCGACGAUCGCACCGAGCGGCGUUCUUAUAGGGCUGUUCUGCGCUUAGGAACAUAAAGUGCCGGUCCAGGCUGAUGCCCAGCCUUUUCUGGAUGUCAAGGAAAGGCAUGGCCCUGCAGUGCCCUUGUCACAACAGAGGAUUGAGCAUCA
B7: chrX:41000244:41000245:+_ENSG00000124486_ENST00000378308|hu_mus|motif|central (ssRNA)
RNA: GGGAGUUCUACAGUCCGACGAUCUGCUUCUUUCUUCAGCUCUUCAUCAGUUAAGUUUUCUAAAAACUGUGGAACCAUUUCGGUUAUUGGAAGAAAGUACUUUUUCACUGUGUGAAGAGUAAGAAACUCAUAGCACUGUCCAAACAACAGAGGAUUGAGCAUCA
B8: chr4:56294251:56294252:-_ENSG00000134852_ENST00000309964|hu_hu|motif|central (ssRNA)
RNA: GGGAGUUCUACAGUCCGACGAUCAACAUAGCACUGAGGUAUUUUUUAUUUUUAAAAUUGAAGGAAACAAAGUCUGGAUCGGAUUAUUUUUACAUUUACAAAAACUGCUACUGCUUGGCUCUUUUGCUAUAAGUUUAGGUUCUGCAACAGAGGAUUGAGCAUCA
B9: chr1:34870196:34870197:-_ENSMUSG00000037503_ENSMUST00000047534|mus_mus|motif|central (ssRNA)
RNA: GGGAGUUCUACAGUCCGACGAUCUGAGCCCAUCUACUCAUCAGAUUGCAUAAAAAAUUAAAACAGUAUGAAUUUACAUCGGAUUGAACUGGCUUGGGAUGGACAGUCUGCCCGUUCCUUUGUUUUGACACAUAAGUUCCAUGACAACAGAGGAUUGAGCAUCA
B10: chr4:56294251:56294252:-_ENSG00000134852_ENST00000309964|hu_hu|FALSE|FALSE (ssRNA)
RNA: B8 RNA with G80U, G81A
B11: 54592465_54592585_3431_3pUTR_ENSMUSG00000005225_ENSMUST00000119706|mouse|control|control (ssRNA)
RNA: GGGAGUUCUACAGUCCGACGAUCUUGCUUGGCUUAAAAUUUUAUUACAAGUGUUUUUAAGAGGCAAGGUCUUGCUAUGUUGUUCAGGUUAAUCUCCAAAUCUUGGGCUCAAAUAAUACUUUACUCUCAUACUUCUGGGUAGCUCAACAGAGGAUUGAGCAUCA
B12: chr1:34870196:34870197:-_ENSMUSG00000037503_ENSMUST00000047534|mus_mus|FALSE|FALSE (ssRNA)
RNA: B9 RNA with G80U, G81A
B13: chr4:17845017:17845018:+_ENSG00000109805_ENST00000514176|hu_mus|hu_hu_hu_mus_False|48_58 (ssRNA)
RNA: GGGAGUUCUACAGUCCGACGAUCGCUCUCUUAACUUGUAUCUUCAUUAAGGAACUCUGCAAGGUUAAGUUUACUUUUUCUAGUGCUGCGGUUUUGGGCUCGUCUGGGUAAUCUCAUCUUCAUUUCUGAUGGUGGUUCAUGAUCCAACAGAGGAUUGAGCAUCA
B14: chr6:114281168:114281169:-_ENSG00000196591_ENST00000368632|hu_hu|hu_hu_hu_mus_True|1_18 (ssRNA)
RNA: GGGAGUUCUACAGUCCGACGAUCUUCCAUUUUUCGGUAUAAACCAUAAUUUAGCAGCAAGUUAUGAGUCAUCCGGAUUCUAUGAGGCUUCAUGGGAUGACCCUGGCCAUAAUAAUAAUUUCCAAUAUCACCAUCAUACUAGAACAACAGAGGAUUGAGCAUCA
B15: 83260623_83262902_554_CDS_ENSMUSG00000031715_ENSMUST00000043359|mouse|control|control (ssRNA)
RNA: GGGAGUUCUACAGUCCGACGAUCUUCUUUUUGCUUUCCAGGUGAUCCAUGAUCAAAUACUUCCUCCAUCUCGGUGUCCGCGGGGCCCGAGCCCGCAGCACACGGAGCCGCGGGCGCCGCGCCGCCCUCGGGGCCGCCUUUGUUCAACAGAGGAUUGAGCAUCA
B16: chr4:86222814:86222815:+_ENSMUSG00000070934_ENSMUST00000091064|mus_mus|FALSE|FALSE (ssRNA)
RNA: GGGAGUUCUACAGUCCGACGAUCGAAUAUUAAAGACAAAUGAUGCAAAAAAAAAAAAAACACCGUAAUUCAGCAUUUUACUAAAGAGCAUUUGGCAUUAUUUCAACGCAUGAGGAGGCUGUGCUUGGGCCCAUCUACUCUUUCCAACAGAGGAUUGAGCAUCA
B17: chr6:40197388:40197389:+_ENSMUSG00000057716_ENSMUST00000061740|mus_mus|mus_mus_mus_hu_False|68_78 (ssRNA)
RNA: GGGAGUUCUACAGUCCGACGAUCGAGACACUGGGGUGGAUUUAUUCCACCUCUGUUUGCUAGCCUCUAAGAUAGAUUGUUAUUUUGGGAUUCAUGGCCUUGAAUAUCAAGAGGGAAAGGAAGAGGAUGGAAAGAGUCAAGAGUCAACAGAGGAUUGAGCAUCA
B18: 52238803_52238923_934_CDS_ENSG00000023330_ENST00000469224|human|control|control (ssRNA)
RNA: GGGAGUUCUACAGUCCGACGAUCCCCACACACCCGUGGGUGGCGACUCAUUCCUAGGUAGUCAUUACUGCACCAGACUGACACUUGCUUUUUGGUGAUGAGGGAGUCUGAAUAGUCAUCUGCCAUGGGGAAGAUGUGUGCUCGCAACAGAGGAUUGAGCAUCA
B19: 14029136_14029256_1416_CDS_ENSG00000175595_ENST00000311895|human|control|control (ssRNA)
RNA: GGGAGUUCUACAGUCCGACGAUCUUUUUUCUUUUUGAGGGUUCUUUCUUUGGUAGAAGCCCGUUCUUUGUUUUGGGGGUCUUUAGGUCUUUUGUGAGAUUUCCUAAUUCUCUUUGAACUGUCUUCCUUCCUAAAUUUCAUCCACAACAGAGGAUUGAGCAUCA
B20: 80201405_80202562_482_3pUTR_ENSMUSG00000017421_ENSMUST00000017567|mouse|control|control (ssRNA)
RNA: GGGAGUUCUACAGUCCGACGAUCCUGUGGCUGAAAGGAAGUUGAGGCUGCAGAUUCAUCAUCAUCAUAUUCAUCAGAAUCAUCUUGUUGUUUCUUUUUCUGACUCUCUUGUGUUUUCUGUUCAAGAAGUCGCCGUCUUUCAUCCAACAGAGGAUUGAGCAUCA
B21: chr4:95690885:95690886:+_ENSMUSG00000028572_ENSMUST00000156910|mus_mus|mus_mus_mus_hu_False|1_8 (ssRNA)
RNA: GGGAGUUCUACAGUCCGACGAUCUUUAGAAAAUGUUAAAUACCAUGCUAAAAUAUUUUCAAAGGCUUAUUUUAUUUUACCAGAAGUCACAGGCAAGCAGACACUACAAGAAUAUAUGAAAAUGAAACAACAGUGUAAAAUGUACAACAGAGGAUUGAGCAUCA
B22: chr19:7991675:7991676:-_ENSG00000104980_ENST00000595831|hu_mus|motif|central (ssRNA)
RNA: GGGAGUUCUACAGUCCGACGAUCAUGUACAGGAAGUAAGAGCACUGAUUUAAAAACAAAAACAAAACAAAACAAAAGGACCGGAAGUGGCUUGGAAGGCAAUGCCAGUGGACUACUUAGAACAGCAGGCCAGGCCUCACCCGACAACAGAGGAUUGAGCAUCA
B23: chr6:30692278:30692279:+_ENSG00000196230_ENST00000327892|hu_hu|FALSE|FALSE (ssRNA)
RNA: GGGAGUUCUACAGUCCGACGAUCCCAGAGUGGAAAGAGAGAGGAGACAUUCAACAAACAAGUAUUUAUUGAGCGCCUACUAUGUGCCAGGCACUGUUCUAGACCCCCCCCAGAAGAAAAAACAAAAAACAAGAUAGAGGCAGCCAACAGAGGAUUGAGCAUCA
B24: chr5:136386232:136386233:-_ENSMUSG00000051391_ENSMUST00000055808|mus_hu|FALSE|FALSE (ssRNA)
RNA: GGGAGUUCUACAGUCCGACGAUCAAGUACACAAUCGAUGGCUUGAUGUUACAUAUGGCUGUAAUGUAGAAAUACUGUAAACUGCAAUUUAGUGUUAAUACUGUCAACUAAUCAGAGACUUCGGAAAACUGGCAAGGCCUAAACCAACAGAGGAUUGAGCAUCA
B25: chr19:7991675:7991676:-_ENSG00000104980_ENST00000595831|hu_mus|FALSE|FALSE (ssRNA)
RNA: B22 RNA with G82U, G83A
B26: chr19:37063429:37063430:+_ENSMUSG00000040565_ENSMUST00000099494|mus_mus|FALSE|FALSE (ssRNA)
RNA: GGGAGUUCUACAGUCCGACGAUCCAUAGCAUCCCAAAGAUGUGGCAACUUCACUGCCAUUUCAGCACCAAAAUGCUUCACUAUAGUUGUUAAGGCAAAUUCAGCUCCUCUCCGCUGUACCAGGUAAGGCUUCUGACCCUCAUCCAACAGAGGAUUGAGCAUCA

What follows are binders tested against T1, UNK ZnF1-3 (assay: nsRBNS (natural sequence RNA bind-n-seq); RBNS binding buffer (assumed for nsRBNS): 25 mM Tris pH 7.5, 150 mM KCl, 3 mM MgCl2, 0.01% Triton X-100, 500 ug/ml BSA, 20 U/ml SUPERase-In, 4 C; UNK is unkempt and MSI1 is Musashi-1; names of the RNAs are library labels; protein concentration not given here; high values mean tight binding).

Going from B1 to B2, the binding signal falls from 1.15 enrichment R to 0.624 enrichment R.

Going from B3 to B4, the binding signal falls from 0.726 enrichment R to 0.7 enrichment R.

Going from B5 to B6, the binding signal falls from 1.07 enrichment R to 0.685 enrichment R.

First: B7
Second: B8
The binding signal of the first is lower: 0.545 enrichment R for the first, 3.76 enrichment R for the second.

Going from B9 to B10, the binding signal rises from 1.36 enrichment R to 4.1 enrichment R.

Compared with B11, B12 is higher in binding signal: 1.3 enrichment R for the first, 1.33 enrichment R for the second.

Going from B13 to B14, the binding signal rises from 0.378 enrichment R to 1 enrichment R.

First: B15
Second: B16
The binding signal of the first is lower: 0.826 enrichment R for the first, 1.67 enrichment R for the second.

Compared with B17, B18 is lower in binding signal: 1.33 enrichment R for the first, 1.04 enrichment R for the second.

Compared with B19, B20 is higher in binding signal: 0.174 enrichment R for the first, 0.524 enrichment R for the second.

First: B21
Second: B22
The binding signal of the first is lower: 1.97 enrichment R for the first, 5.15 enrichment R for the second.

Compared with B23, B24 is lower in binding signal: 2.28 enrichment R for the first, 1.26 enrichment R for the second.

Compared with B25, B26 is lower in binding signal: 5.35 enrichment R for the first, 0.992 enrichment R for the second.
